Measurements taken from PubChem BioAssay (NCI).
Compounds without any hit were thinned out: in the full panel of roughly 79,000, 15% have a hit. Active and inactive are the calls of the source. No stated cut-off is given here; in the data, active means growth inhibition above about 70%; inactive means the rest.

Assays:
[1] = NCI Yeast Anticancer Drug Screen. Data for the rad50 strain (AID 155);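 further: 0% = growth of vehicle-only cultures of the same strain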; conditions: S. cerevisiae rad50 strain growth inhibition, hits give high values
In short: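 Relative growth inhibition (compound vs vehicle) was measured in yeast with a defined repair-gene alteration.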

[2] = NCI Yeast Anticancer Drug Screen. Data for the mec2-1 strain (AID 157); conditions: S. cerevisiae mec2-1 strain, hits give high values
In short: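 mec2-1 yeast strain, carrying an alteration in DNA damage repair or cell cycle control, was exposed to compounds; growth inhibition was measured relative to vehicle-treated controls.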

[3] = NCI Yeast Anticancer Drug Screen. Data for the sgs1 mgt1 strain (AID 161);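 further: 0% = growth of cultures given vehicle only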; conditions: S. cerevisiae sgs1 mgt1 strain, hits give high values
In short: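 Yeast cells carrying a defined DNA-repair defect were exposed to test compounds. Growth inhibition was measured relative to vehicle-treated controls.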

[4] = NCI Yeast Anticancer Drug Screen. Data for the cln2 rad14 strain (AID 165);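 further: 0% = growth equal to vehicle treated cultures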; conditions: S. cerevisiae cln2 rad14 strain, hits give high values
In short: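 Yeast carrying cln2 and rad14 alterations (cell cycle control and DNA damage repair) were exposed to compounds. Growth inhibition was measured against vehicle-treated controls.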

[5] = NCI Yeast Anticancer Drug Screen. Data for the bub3 strain (AID 167); conditions: S. cerevisiae bub3 mutant strain, hits give high values
In short: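 Screening used yeast with an engineered genetic alteration affecting cell cycle control. Compound-exposed cultures were compared with vehicle cultures, and reduced growth was taken as inhibition.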

[6] = NCI Yeast Anticancer Drug Screen. Data for the mlh1 rad18 strain (AID 175); conditions: S. cerevisiae mlh1 rad18 strain growth inhibition, hits give high values
In short: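 Growth inhibition of the yeast strain was measured after compound exposure and expressed relative to vehicle-treated controls. The strain carries defined defects in DNA damage repair.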

[7] = at 5.0 µM (retest, dose inferred, filed as 0.5)
[8] = at 50.0 µM (retest, dose inferred, filed as 5.0)

Measured: growth inhibition

CCc1cc(C)cc(NC(=O)OC2CCCCC2C)c1 (stereo not drawn)
active: [1]; at 50.0 µM 90.2% | [2]; at 50.0 µM 91% | [3]; [8] 92% | [3]; at 50.0 µM 91.2% | [4]; at 50.0 µM 89.1% | [5]; [8] 85% | [5]; at 50.0 µM 91.3% | [6]; [8] 72% | [6]; at 50.0 µM 90.4%
inactive: [1]; [7] 42% | [1]; [8] 66% | [2]; [7] 35% | [2]; [8] 49% | [3]; [7] 35% | [4]; [7] 20% | [4]; [8] 69% | [5]; [7] 37% | [6]; [7] 38%

N#Cc1c(-c2ccc(Cl)cc2)c(-c2ccc(Cl)cc2)nn(CCOC(=O)CN)c1=O
inactive: [1]; [7] 18% | [1]; at 50.0 µM 40.5% | [2]; [7] 10% | [2]; at 50.0 µM 57% | [3]; [7] -27% | [3]; at 50.0 µM 45.6% | [4]; [7] 6% | [4]; at 50.0 µM 18.6% | [5]; [7] -16% | [5]; at 50.0 µM 35.1% | [6]; [7] 22%
active: [1]; [8] 94% | [2]; [8] 96% | [3]; [8] 89% | [4]; [8] 82% | [5]; [8] 86% | [6]; [8] 97% | [6]; at 50.0 µM 87%

Cc1ccc(C2(O)CC(c3ccc([N+](=O)[O-])o3)=NN2C(=O)COc2ccc(Cl)cc2)cc1 (stereo not drawn)
inactive: [1]; [7] 46% | [1]; [8] 46% | [1]; at 50.0 µM 6.1% | [2]; [7] 29% | [2]; [8] 29% | [2]; at 50.0 µM 51.9% | [3]; [7] 39% | [3]; [8] 39% | [3]; at 50.0 µM 52.6% | [4]; [7] 11% | [4]; [8] 11% | [5]; [7] 10% | [5]; [8] 10% | [5]; at 50.0 µM 37.6% | [6]; [7] 43% | [6]; [8] 43% | [6]; at 50.0 µM 34.3%
active: [4]; at 50.0 µM 70.3%

CC(CCOP(=O)(O)OCCC(C)CC(C)(C)C)CC(C)(C)C (stereo not drawn)
active: [5]; at 50.0 µM 71.4%
inactive: [1]; [7] -3% | [1]; [8] 20% | [1]; at 50.0 µM 11.8% | [2]; [7] -9% | [2]; [8] 13% | [2]; at 50.0 µM 62.6% | [3]; [7] -4% | [3]; [8] 52% | [3]; at 50.0 µM 35.4% | [4]; [7] -2% | [4]; [8] 45% | [4]; at 50.0 µM 51% | [5]; [7] -19% | [5]; [8] 10% | [6]; [7] 3% | [6]; [8] 19% | [6]; at 50.0 µM 47.8%

CCCCCCN(S(=O)(=O)c1ccc([N+](=O)[O-])cc1)S(=O)(=O)c1ccc([N+](=O)[O-])cc1
active: [2]; at 50.0 µM 73.7% | [3]; at 50.0 µM 71.3% | [6]; at 50.0 µM 73.8%
inactive: [1]; [7] 23% | [1]; [8] 48% | [1]; at 50.0 µM 66.8% | [2]; [7] -105% | [2]; [8] 51% | [3]; [7] 8% | [3]; [8] 48% | [4]; [7] 8% | [4]; [8] 55% | [4]; at 50.0 µM 68.7% | [5]; [7] 32% | [5]; [8] 50% | [5]; at 50.0 µM 56.9% | [6]; [7] 18% | [6]; [8] 48%

C=C1C(=O)OC2CC(C)C3C=CC(=O)C3CC12 (stereo not drawn)
inactive: [1]; [7] 17% | [1]; [8] 55% | [2]; [7] 12% | [2]; [8] 50% | [3]; [7] 15% | [3]; [8] 57% | [4]; [7] 24% | [4]; [8] 40% | [5]; [7] 22% | [6]; [7] 16% | [6]; [8] 34%
active: [1]; at 50.0 µM 88.7% | [2]; at 50.0 µM 91.6% | [3]; at 50.0 µM 91.3% | [4]; at 50.0 µM 89.3% | [5]; [8] 72% | [5]; at 50.0 µM 88.2% | [6]; at 50.0 µM 90.6%
